The record followed here is PubChem BioAssay AID492956 (The Scripps Research Institute Molecular Screening Center, 2010).

Values joined by “and” are separate entries in the source; they are usually repeats but may differ in a detail not shown here. Identical values can stand only once. In all, about 340,000 compounds went through this assay and about 3,300 (0.97%) were called active.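 The calls were made as follows: active = inhibition above the mean over all tested compounds plus 3 SD (cut at about 30% in these data); inactive = the rest.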 The entries come from a sample that favours actives as a whole.

For the assay, the target named is Platelet-activating factor acetylhydrolase 2, cytoplasmic (Homo sapiens) (UniProt Q99487). Put plainly: PAFAH2 enzyme inhibitors, primary screen, biochemical, fluorescence polarization, human (AID 492956).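 Also: inhibitors block probe labeling of enzyme so polarization drops; 0% = enzyme with DMSO and 100% = wells lacking PAFAH2 protein.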 The settings on record: recombinant PAFAH2, FP-rhodamine activity probe, at 3.39 µM, hits give high values. For orientation: In fluorescence polarisation assays a small probe gives low polarisation when free and higher when bound to something large.
For `O=C(O)/C=C/c1ccc(S(=O)(=O)N2CCCCCC2)cc1`, the inhibition is 0.61% (inactive).
Take `O=C(COc1ccc(Cl)cc1)Nc1ccc2c(c1)OCO2`: the inhibition was -4.53% (inactive).
Next, `CN(CC(=O)Nc1ccc(OC(F)F)cc1)S(=O)(=O)/C=C/c1ccccc1`: 3.38% (inactive); `CC(C)(C)c1ccccc1NC(=O)CN1C(=O)NC2(CCCC2)C1=O`: -2.59% (inactive).
Next, `CCOc1ccc(/C=N/OCC(=O)NCc2cccs2)cc1`: 4.81% (inactive); `NC(=O)COC(=O)c1cc(S(=O)(=O)N2CCN(c3ccccc3)CC2)ccc1Cl`: 5.41% (inactive).
On to `CC1(C)C2CC=C(/C=N/NC(=O)C3CC3)C1C2` (stereo unspecified), for which the inhibition is -2.63% (inactive).
Under `COc1ccc(/C=C/C(=O)OCC(=O)Nc2cccc(Oc3ccccc3)c2)c(OC)c1` stands 44.5% (active); under `CNC(=O)C1CC(=O)N(Cc2ccc3c(c2)OCO3)C(=Nc2ccc(F)cc2)S1` (stereo unspecified), 0.97% (inactive).
Under `NC(=O)C1CCN(Cc2nc3c(Br)cc(Br)cc3c(=O)[nH]2)CC1` stands -2.66% (inactive).
Under `CCc1ccc2nc(Nc3ncc(C(C)=O)c(C)n3)nc(C)c2c1` stands 7.02% (inactive); under `CC1CCCCN1C(=O)Cn1c(=O)oc2cc(S(=O)(=O)N3CCCCC3)ccc21` (stereo unspecified), 0.32% (inactive); under `O=C(COC(=O)c1cccnc1Cl)NC(=O)NC1CCCCC1`, 0.86% (inactive).
As to `Cn1cccc1C(=O)OCC(=O)c1ccc(Br)s1`, the inhibition was 40.2% (active).
Under `CCc1ccc2oc(-c3ccc(N)cc3)nc2c1` stands 8.24% (inactive); under `CCC(C)[C@H](NC(=O)N1CCn2c1nc1ccccc12)C(=O)NCc1ccc(OC)cc1` (stereo partly specified), 5.18% (inactive).
Under `COC(=O)c1ccc(CN2CCC(CO)(Cc3ccc(OC)cc3)CC2)cc1` stands -1.13% (inactive).
Next, `O=C(COc1ccc(S(=O)(=O)N2CCCCC2)cc1)NCc1ccccn1`: 9.09% (inactive); `Oc1oc(-c2ccccc2Br)nc1/C=N/c1ccccn1`: 68% (active); `Cc1ccc(Cl)cc1NC(=O)COC(=O)CC(C)(C)C`: 6.71% (inactive).
As to `C=CCOc1ccc(/C=C/C(=O)OCC(=O)NC2CCCCCC2)cc1`, the inhibition was 77% (active).
Next, `O=C(CC1Sc2ccccc2NC1=O)NNc1ccc(Cl)c(Cl)c1` (stereo unspecified): 6.55% (inactive).
Next, `COCC1CCCN(C(=O)c2ccc3oc(C(C)C)nc3c2)C1` (stereo unspecified): 2.06% (inactive).
Next, `CCOc1ccc(NC(=O)C2CCN(C(=O)N3CCOc4ccccc43)CC2)cc1`: -3.71% (inactive); `CC(=O)Nc1ccc(N2C(=O)CCC2=O)cc1C`: -0.05% (inactive); `O=C(c1c(F)cccc1F)N1CCN(c2ncc(Br)cn2)CC1`: 9.7% (inactive).
On to `C[C@H]1CCC(=O)N([C@H](CSc2ccccc2)Cc2ccccc2)CC1`, for which the inhibition is 4.65% (inactive).
Next, `O=C(COC(=O)/C=C/c1cccs1)NC1CCCCC1`: 80.5% (active); `Cc1ccc(S(=O)(=O)N(NC2=NS(=O)(=O)c3ccccc32)C(=O)c2ccccc2)cc1`: -5.48% (inactive).
Next, `COc1cccc(NC(=O)CN(C)C(=O)/C=C/c2cc(OC)ccc2OC)c1`: 1.18% (inactive); `NC(=O)CSc1nnc(NC(=O)c2ccc3ccccc3c2)s1`: 1.32% (inactive); `Cc1c(C)c2c(OCC(=O)N[C@@H](C(=O)O)c3ccccc3)cc3c(c2oc1=O)CCC(C)(C)O3`: 90.8% (active).
Consider `Cc1ccc(S/C(=N\S(=O)(=O)c2ccc(Cl)cc2)c2ccccc2)cc1`, for which the inhibition was 5.84% (inactive).
Next, `COc1ccc(S(=O)(=O)N2CCOCC2)cc1NC(=O)CSc1ncnc2ccccc12`: 0.39% (inactive).
Next, `C=CCC(NCCCO)c1cccc(OC)c1OC` (stereo unspecified): 5.85% (inactive); `Cc1ccc(C)c(N2CCN(C(=O)CCc3nc4ccccc4[nH]3)CC2)c1`: 2.85% (inactive).
Next, `COc1ccc(OC)c(/C=N/NC(=O)c2ccc[n+](CC(=O)c3ccccc3)c2)c1`: -2.42% (inactive); `COc1cc(C(c2c(NC(=O)c3ccco3)sc(C)c2C)N2CCOCC2)cc(OC)c1OC` (stereo unspecified): 2.1% (inactive); `O=c1[nH]c(/C=C/c2cccc(Br)c2)nc2ccccc12`: 6.48% (inactive).
As to `O=C(NCc1ccc(F)cc1)C(c1ccccc1)N(C(=O)c1csnn1)C1CC1` (stereo unspecified), the inhibition is 2.95% (inactive).
Next, `N#Cc1ccccc1Sc1ccccc1C(=O)OCC(=O)NC1CCCCC1`: 31% (active); `CCOC(=O)CCCN1CC(O)=C(c2nc3ccccc3s2)C1=N`: 34.8% (active).
Turning to `CCC(C)(C)c1ccc(Oc2ccc(NC(=O)COC(=O)C3=COCCO3)cc2)cc1`, the inhibition is 55.4% (active).
In the case of `NS(=O)(=O)c1ccc(NC(=O)COC(=O)c2c3c(nc4ccccc24)/C(=C\c2ccc4c(c2)OCO4)CCC3)cc1`, the inhibition is -39.4% (inactive).
Next, `c1ccc(CCC2=NCCn3cccc32)cc1`: -3.37% (inactive) and -2.16% (inactive); `O=C(COC(=O)c1ccco1)NCc1ccc(Cl)cc1`: 24.3% (inactive).

A word on the inhibition: it is the drop in the measured response relative to a control, in per cent.
